Source: PubChem
NS1 function inh: influenza NS1 inhibition | Potency, µM (titrated, usually from 46.1 µM) | 270,000 tested, 0.4% active; calls by dose curve; also: actives are rising curves; nearly all actives have a fitted effect of over 50% in size
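Read-out: OD600 growth recovery of NS1-expressing budding yeast. Cells grown overnight at 30C in -URA glucose medium, washed, resuspended and diluted 1:100 in 2% galactose assay medium, pH 6.0. Same strain lacking NS1 served as positive control.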
Pf growth 48h: inhibits P. falciparum growth in the first generation, 48 h; AID 504832; Potency, µM (titrated, usually from 28.7 µM), most hits filed as inhibitors; P. falciparum luciferase growth in erythrocytes, 48 h; 310,000 tested, 5.9% active
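Read-out is firefly luciferase luminescence from an integrated reporter in P. falciparum, so falling signal marks reduced parasite growth. Infected erythrocytes were at 2% hematocrit and 0.1% parasitemia (final) in Albumax-supplemented RPMI 1640.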
Pf growth 96h: inhibits malaria parasite growth, 96 h. P. falciparum luciferase reporter growth, 96 h. Potency, µM (doses to about 28.7 µM), hits mostly inhibitors. 320,000 tested, 6.9% active. AID 504834
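Two parasite generations (96 h, 37 C, 5% CO2) of compound exposure in infected erythrocytes (0.05% parasitemia, 2% hematocrit). Luciferase-reporter P. falciparum; decreased luminescence indicates inhibited growth, aimed at apicoplast-acting delayed death.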
Shiga toxin inh: inhibitors of Shiga toxin in Vero cells; Vero cells, Shiga toxin protein synthesis inhibition reporter; inhibition, % at 38.7 µM; 290,000 tested, 9.2% active; in the data active = inhibition mostly above about 28%, no sharp cut-off; inactive = mostly below about 43%
Cycloheximide cs: counter-screen for Shiga toxin inhibitors: cycloheximide protein synthesis inhibition | max response, % | 300,000 tested, 12% active | cell reporter, cycloheximide protein synthesis inhibition counterscreen; in the data active = max response mostly above about 13%, no sharp cut-off; inactive = mostly below about 14%; also: read at 38.3 µM for the half of the compounds with a filed dose
FBPA Giardia inh: inhibitors of Giardia lamblia fructose-1,6-bisphosphate aldolase | purified Giardia FBPA | A8B2U2 | 290,000 tested, 0.71% active | Potency, µM (series often up to 59.6 µM), actives largely listed as inhibitors; also: nearly all actives have a fitted effect of over 55% in size
Target sequence (A8B2U2 whole entry, looked up): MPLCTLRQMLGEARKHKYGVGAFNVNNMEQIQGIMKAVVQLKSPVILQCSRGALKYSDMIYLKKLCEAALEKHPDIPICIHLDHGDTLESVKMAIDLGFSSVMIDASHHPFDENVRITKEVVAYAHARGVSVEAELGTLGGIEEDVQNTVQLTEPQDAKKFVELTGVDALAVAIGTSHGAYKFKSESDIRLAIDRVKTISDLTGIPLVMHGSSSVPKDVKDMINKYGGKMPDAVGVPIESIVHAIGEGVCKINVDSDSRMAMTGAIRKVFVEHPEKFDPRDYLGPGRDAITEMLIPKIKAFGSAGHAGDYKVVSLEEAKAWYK
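40 nM FBPA preincubated 10 min at RT with compound (up to 57.5 uM final), then substrate plus GAPDH/TPI/NAD/arsenate coupling and diaphorase/resazurin added. Fluorescence read after 20 min at RT, 525/598 nm.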
Of the large screens only hits and unclear results are named; the others gave an inactive call; ! = not confirmed by another sample. This is a sample that favours compounds with a hit; in the whole collection about 21% have one here. Unless noted, calls follow the shape of the dose curve; as a rule, active = well fitted curve in the direction sought with a large enough effect; inconclusive = small, poorly fitted or top-dose-only effect, or another doubt; inactive = no such curve, though single readings can be large; an effect the other way counts as inactive or inconclusive.

Oc1cccc2ccc(Nc3ccccn3)nc12	Pf growth 48h 0.37µM, Shiga toxin inh active, Cycloheximide cs 113.0 (no result: Pf growth 96h)
O=C1OC(CO)C(O)C(O)C1O (stereo not given)	none (no result: NS1 function inh, Shiga toxin inh, Cycloheximide cs)
NC(=O)COC(=O)c1ccccc1OCc1ccccc1Cl	none (no result: NS1 function inh)
O=C(Nc1ccccc1)Nc1n[nH]c2nnc(-c3ccccc3)c(-c3ccccc3)c12	Pf growth 48h inconclusive, Pf growth 96h inconclusive, FBPA Giardia inh inconclusive
CN(C)c1ccc(N=Cc2nc(-c3ccccc3)oc2OC(=O)c2cccc(Br)c2)cc1	Shiga toxin inh active, Cycloheximide cs 40
CSc1nc(S(=O)(=O)c2ccc(C)cc2)c(Cl)s1	Pf growth 48h 12µM, Pf growth 96h inconclusive (no result: NS1 function inh)
O=C(NCCCc1ccncc1)C1CCC(=O)N(Cc2ccc(Cl)cc2)C1 (stereo not given)	Pf growth 96h 10µM
O=[N+]([O-])c1ccc(Nc2nc3ccccc3s2)cc1	none (no result: Pf growth 48h, Pf growth 96h, Shiga toxin inh, Cycloheximide cs, FBPA Giardia inh)
CCC(C)c1ccc(N(CC(=O)NC(C)(C)C)C(=O)CNC(=O)c2cccs2)cc1 (stereo not given)	Pf growth 48h inconclusive
CCOc1cc(-c2nc(-c3ccccc3OC)no2)cc(OCC)c1OCC	none (no result: Pf growth 96h)
COc1ccc(-n2c(SCCNCCO)nc3sc4c(c3c2=O)CCCC4)cc1	Pf growth 48h 13µM, Pf growth 96h 9.3µM
COc1ccccc1OCCNC(=O)CN1C(=O)NC2(CCCCC2)C1=O	none (no result: NS1 function inh, Shiga toxin inh, Cycloheximide cs, FBPA Giardia inh)
CCCN1C(=O)S/C(=C\c2ccc(N3CCOCC3)cc2C)C1=O	NS1 function inh 5.01µM, Shiga toxin inh 63.7, Cycloheximide cs 33.9
COc1cc(OC)cc(C(=O)N[C@H](C(=O)Nc2ccccc2N2CCOCC2)C(C)C)c1	Pf growth 96h 8.3µM (no result: Pf growth 48h)
CC1CCN(C(=O)c2ccc(C(=O)N3CCC(C)CC3)cc2)CC1	none (no result: Pf growth 48h, Pf growth 96h, Shiga toxin inh, Cycloheximide cs, FBPA Giardia inh)
NC[C@@H]1O[C@H](C23CC4CC(CC(C4)C2)C3)Cc2c1ccc(O)c2O	Pf growth 48h 9.3µM, Pf growth 96h 5.9µM, FBPA Giardia inh inconclusive
C[C@@H](C(=O)Nc1ccc2c(c1)OCO2)n1c(=O)[nH]c2ccccc2c1=O	Pf growth 96h inconclusive, Shiga toxin inh 29
CCN(CC)CCOC(=O)c1ccc(N/C=C(/C#N)c2nc(-c3cccc(OC)c3)cs2)cc1	Pf growth 48h inconclusive, Pf growth 96h 0.47µM
Cc1cccn2c(NC(=O)c3ccccc3F)c(-c3ccccc3)nc12	none
CS(=O)(=O)c1ccc(-c2cccc(NC(=O)c3ccco3)c2)nn1	none (no result: NS1 function inh, Shiga toxin inh, Cycloheximide cs, FBPA Giardia inh)
Cc1ccc(C(=O)NCCSC2CCCCC2)cc1S(=O)(=O)Nc1ccccc1	Pf growth 96h inconclusive
O=C(O)c1ccc(N/N=C/c2cccc(F)c2)cc1	Shiga toxin inh 69, Cycloheximide cs 81
COc1ccc(NC(=O)c2scc(S(=O)(=O)C(C)C)c2N)cc1	Shiga toxin inh 75, Cycloheximide cs 35
COc1cc2c(cc1OC)CN(C(=O)CCNS(=O)(=O)c1ccc(Br)cc1)CC2	Pf growth 48h 9.3µM, Pf growth 96h inconclusive (no result: NS1 function inh, Shiga toxin inh, Cycloheximide cs, FBPA Giardia inh)
CCOc1ccc(C(=O)N2CCN(Cc3ccccc3)CC2)cc1	Pf growth 96h inconclusive
c1ccc(Cn2nnnc2C(c2cccnc2)N2CCN(C3CCCCC3)CC2)cc1 (stereo not given)	Pf growth 48h inconclusive, Pf growth 96h 13.1µM
CCCOC(=O)Cn1cnc2scc(-c3ccc(OC)cc3)c2c1=O	none
[O-][N+]1=c2ccc(Nc3ccccc3)cc2=NC12CCCCC2	Pf growth 48h 9.3µM, Shiga toxin inh 89, Cycloheximide cs 51, FBPA Giardia inh inconclusive (no result: Pf growth 96h)
COc1cc2c(cc1NC(=O)CN1CCN(S(=O)(=O)c3ccc(C)cc3)CC1)oc1ccccc12	none
Cc1ccc(S(=O)(=O)Nc2nc3ccccc3s2)cc1	Pf growth 96h inconclusive (no result: Pf growth 48h)
O=C(NNC(=O)C1C2C=CC(C2)C1C(=O)O)c1ccccc1O (stereo not given)	Shiga toxin inh 50, Cycloheximide cs 17, FBPA Giardia inh inconclusive
Cc1nc(NC(=O)c2ccccc2)sc1C1(C)CC(c2c(Cl)cccc2Cl)=NO1 (stereo not given)	Pf growth 48h 13.1µM, Pf growth 96h inconclusive
O=C(Nc1nc(-c2ccccn2)cs1)c1cc(Cl)ccc1[N+](=O)[O-]	Pf growth 48h 13µM, Pf growth 96h 2.3µM, FBPA Giardia inh inconclusive (no result: NS1 function inh)
COc1ccc(OC)c(NC(=O)c2cc(-c3cc(C)cc(C)c3O)n[nH]2)c1	Pf growth 96h 9.28µM (no result: Pf growth 48h)
CN(C(=O)COC(=O)c1cc(S(=O)(=O)N2CCOCC2)c(Cl)cc1Cl)C1CCS(=O)(=O)C1 (stereo not given)	none
O=[N+]([O-])c1ccc(N2N=C(c3ccccc3)CC2c2ccccc2O)cc1 (stereo not given)	Pf growth 48h inconclusive, Pf growth 96h inconclusive
COc1ccc(CCC(=O)NCCc2ccc(Cl)cc2)cc1	none
Cc1ccc(C)c(N2CC(O)(c3cccs3)[N+]3=C2CCCC3)c1 (stereo not given)	Pf growth 48h 10µM, Pf growth 96h inconclusive (no result: NS1 function inh)
O=S(=O)(c1cccc(Br)c1)N1CCN(c2ccnc3cc(Cl)ccc23)CC1	Pf growth 48h 3.7µM, Pf growth 96h 1.85µM (no result: FBPA Giardia inh)
Cc1ccc(CNC(=O)c2nccnc2C(=O)O)cc1	Pf growth 96h 4.7µM
O=c1[nH]cnc2sc3c(c12)CCC3	none
O=C(NCCCN1CCCCC1)C1CCN(c2ncnc3c2nc2n3CCCCC2)CC1	none
CC(C)c1ccc(/C=N/NC(=O)c2c(Cl)cnn2C)cc1	Shiga toxin inh active, Cycloheximide cs 46.5
N#Cc1c(NC(=O)c2ccncc2)sc2c1CCC2	Shiga toxin inh 47, Cycloheximide cs 17, FBPA Giardia inh inconclusive
O=c1c(-c2ccc(Cl)cc2)nc2cnc(N3CCOCC3)nc2n1Cc1ccc(F)cc1	none (no result: NS1 function inh, Pf growth 48h, Pf growth 96h, Shiga toxin inh, Cycloheximide cs)
COc1ccc(N2CCN(c3ccc(NC(=O)/C=C\C(=O)O)cc3)CC2)cc1	Pf growth 48h 3.3µM, Pf growth 96h inconclusive (no result: Shiga toxin inh)
C=CCNC(=S)Nc1cccc2ccccc12	FBPA Giardia inh 15.8µM
Cc1ccc(S(=O)(=O)N2CCN(C(=O)CC(C)C)CC2)cc1	Shiga toxin inh 80.9, Cycloheximide cs 31.8
Cc1cccc(N2CCN(C(=O)NCc3ccc(F)cc3)CC2)c1C	Pf growth 48h inconclusive, Pf growth 96h inconclusive
COc1ccc(OC)c(NC(=O)c2cc(-c3cc(C)c(C)cc3O)n[nH]2)c1	Pf growth 48h 2.62µM, Pf growth 96h 1.85µM
CC(OC(=O)C(C)Oc1ccccc1)C(=O)Nc1ccc(S(=O)(=O)N2CCCCC2)cc1 (stereo not given)	Pf growth 96h inconclusive (no result: NS1 function inh, Shiga toxin inh, Cycloheximide cs, FBPA Giardia inh)
CC(=O)O[C@]12CC[N@+]3(C)CCCC[C@@H]3[C-]1Nc1ccccc12	none (no result: Pf growth 48h, Pf growth 96h, Shiga toxin inh, Cycloheximide cs, FBPA Giardia inh)
O=C(c1c[nH]c2ccccc12)C(Cl)c1ccccc1 (stereo not given)	Pf growth 96h inconclusive
